# Test results taken from PubChem BioAssay (NCATS).
# Where “and” joins values, the source holds several entries; their conditions need not be identical. Identical values can stand only once. Inconclusive results are not listed. Entries that show only a call come without a potency. Some structures have more than one record in an assay (separate samples or runs), and their calls can disagree. Calls of active or inactive are those of the source. Calls come from the whole dose curve; as a rule, active = well fitted curve in the direction sought with a large enough effect; inconclusive = small, poorly fitted or top-dose-only effect, or another doubt; inactive = no such curve, though single readings can be large; an effect the other way counts as inactive or inconclusive.
# Legend:
# [1] = target: Glutathione peroxidase 1 (Homo sapiens) (UniProt P07203); assay: Primary qHTS Assay for Inhibitors of Recombinant Selenoprotein Glutathione Peroxidase 1 (GPX1) (AID 1845191); note: nearly all actives have a fitted effect of over 65% in size; note: potency is the fitted concentration of half-maximal effect
# Chain of Glutathione peroxidase 1 (Homo sapiens) (P07203 whole entry, looked up): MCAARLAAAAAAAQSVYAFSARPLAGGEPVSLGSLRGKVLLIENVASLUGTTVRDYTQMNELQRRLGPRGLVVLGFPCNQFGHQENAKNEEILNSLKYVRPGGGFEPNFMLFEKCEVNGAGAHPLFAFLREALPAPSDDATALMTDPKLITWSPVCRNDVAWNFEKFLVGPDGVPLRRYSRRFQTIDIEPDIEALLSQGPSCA
# Procedure, shortened: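 Recombinant GPX1 (10 nM final) was preincubated with compound for 30 min at room temperature, then reacted with 1 mM GSH, 0.5 mM CHP, 0.5 mM NADPH and 100 nM glutathione reductase; NADPH fluorescence (340/450 nm) was read at 0 and 15 min.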
# [2] = target: Phospholipid hydroperoxide glutathione peroxidase GPX4 (Homo sapiens) (UniProt P36969); assay: Primary qHTS Assay for Inhibitors of Recombinant Selenoprotein Glutathione Peroxidase 4 (GPX4) (AID 1845192); note: nearly all actives have a fitted effect of over 65% in size; note: potency is the fitted concentration of half-maximal effect
# Chain of Phospholipid hydroperoxide glutathione peroxidase GPX4 (Homo sapiens) (P36969 whole entry, looked up): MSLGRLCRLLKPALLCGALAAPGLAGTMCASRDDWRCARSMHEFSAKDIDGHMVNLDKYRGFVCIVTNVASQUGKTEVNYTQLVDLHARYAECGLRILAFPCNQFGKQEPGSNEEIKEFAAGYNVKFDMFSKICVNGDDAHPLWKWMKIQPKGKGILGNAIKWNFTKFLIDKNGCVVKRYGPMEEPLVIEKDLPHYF
# Procedure, shortened: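 GR-coupled readout: 100 nM GR, 1 mM GSH, 0.5 mM NADPH; NADPH fluorescence (ex 340/em 450 nm) read at t=0 and after 15 min RT. GPX4 200 nM, preincubated 30 min with compound; substrate 0.5 mM CHP.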
# [3] = target: Luciferin 4-monooxygenase (Photinus pyralis) (UniProt P08659); assay: Primary firefly luciferase (FLuc) qHTS assay for identification of artifact compounds. (AID 1845220); note: nearly all actives have a fitted effect of over 60% in size; note: potency is the fitted concentration of half-maximal effect
# Procedure, shortened: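 qHTS, 15 min compound preincubation with substrate (10 uM luciferin, 10 uM ATP) at RT, then 10 nM FLuc; 5 min; luminescence; % inhibition vs no-enzyme/DMSO controls, 4-parameter Hill fit.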
# [4] = tested on: Nanoluciferase (engineered Oplophorus gracilirostris luciferase); assay: Primary Nanoluciferase (NLuc) qHTS assay for identification of artifact compounds. (AID 1845222); note: series mostly up to about 54 µM
# Procedure, shortened: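 Luminescence read-out of secreted NLuc in S16 cell conditioned medium (1:55); compounds tested with 15 min RT preincubation, then Nano-Glo substrate 1:100, 5 min. % inhibition vs no-enzyme and DMSO controls, 4-parameter Hill fit.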
# [5] = Primary redox qHTS assay for identification of artifact compounds. (AID 1845223)
# Procedure, shortened: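 Amplex Red (25 uM) and HRP (250 mU/mL) in HBSS, with compounds for 15 min, then 250 uM DTT for 30 min, room temperature, dark. Fluorescence 525/598 nm read; normalized to DMSO and 10 uM DA3003; Hill fit.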
# [6] = Primary fluorescence-based thiol-reactive (MSTI) qHTS assay for identification of artifact compounds. (AID 1845221); note: nearly all actives have a fitted effect of over 65% in size; note: potency is the fitted concentration of half-maximal effect
# Procedure, shortened: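 A multi-concentration qHTS design tested compounds against 4 uM MSTI, pH 7.4 phosphate-buffered saline. Plates were protected from light for 1 h at room temperature before imaging fluorescence.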
Compound,Potency [1],Potency [2],Potency [3],Potency [4],Potency [5],Potency [6]
Cc1cn2cc(C(=O)N(C)CCO)cc(N[C@@H]3CCOc4cccc(C)c43)c2n1,inactive,inactive,inactive,inactive,inactive,
c1cc(-c2cnn3cc(-c4ccc(OCCN5CCCCC5)cc4)cnc23)ccn1,,inactive,,,,
C#Cc1cccc(Nc2ncnc3cc(OC)c(OCCCCCCC(=O)NO)cc23)c1,inactive,inactive,inactive,,inactive,inactive
CC1COC2(CCN(c3nc(=O)c4cc(C(F)(F)F)cc([N+](=O)[O-])c4s3)CC2)O1 (configuration not stated),inactive,inactive,inactive,inactive,inactive,
Cc1cc(CN2CCN(c3c(Br)cnc4nc(-c5ccc(N6CCN(C)CC6)cc5)[nH]c34)CC2)no1,11.4 µM (active) and 12.9 µM (active),inactive and 14.3 µM (active),inactive,inactive,inactive,
CC[C@@]1(O)C(=O)OCc2c1cc1n(c2=O)Cc2cc3cc(O)ccc3nc2-1,inactive,inactive,inactive,,inactive,
CC(=O)Nc1sc2c(c1-c1nc3ccccc3s1)CNC2,3.6 µM (active),,inactive,inactive,inactive,inactive
COC(=O)Nc1ccc(-c2nc(N3CCOCC3)c3cnn(C4CCN(Cc5cccnc5)CC4)c3n2)cc1,inactive,,inactive,inactive,inactive,inactive
Cc1c(Cn2c(C)nc3c(C(=O)O)cc(N4CCOCC4)cc32)cccc1C(F)(F)F,inactive,inactive,inactive,,inactive,
N#CCNC(=O)c1ccc(-c2ccnc(Nc3ccc(N4CCOCC4)cc3)n2)cc1,inactive,inactive,inactive,,inactive,1.5 µM (active)
CN(C)c1nc(Cc2ccc(NC(=O)c3ccc4ccccc4c3)cc2)nc(Cl)c1CC(=O)O,inactive,inactive,,inactive,inactive,inactive
COc1ccc(-c2cc3c(C)nc(N)nc3n(C3CCC(OCCO)CC3)c2=O)cn1 (configuration not stated),5.78 µM (active) and 16.1 µM (active),,inactive,inactive,inactive,inactive
CC1(O)CC(c2nc(-c3ccc4ccc(-c5ccccc5)nc4c3)c3c(N)nccn23)C1 (configuration not stated),inactive,inactive,inactive,,inactive,
CC(C)c1cnn2c(NCc3ccccc3)cc(N[C@@H](CO)[C@H](O)CO)nc12,inactive,inactive,inactive,inactive,inactive,
CCc1cc2c(cc1N1CCC(N3CCOCC3)CC1)C(C)(C)c1[nH]c3cc(C#N)ccc3c1C2=O,inactive,inactive,inactive,,inactive,inactive
Cn1cc(-c2[nH]c3cc(NC(=O)[C@H](N)C4CCCCC4)cc4c3c2C=NNC4=O)cn1,inactive,inactive,inactive,,inactive,21.2 µM (active)
CC(C)(C)c1cc(NC(=O)Nc2ccc(-c3cn4c(n3)sc3cc(OCCN5CCOCC5)ccc34)cc2)no1,inactive,inactive,inactive,inactive,inactive,
O=C(O)Cn1nnc(-c2cc(N3CCC(Oc4cc(F)ccc4Br)CC3)no2)n1,inactive,,inactive,inactive,inactive,inactive
COc1cc2c(Nc3ccc(NC(=O)c4ccccc4)cc3)ncnc2cc1OCCCN1CCOCC1,inactive,inactive,inactive,,inactive,inactive
CC[C@@H]1C(=O)N(C)c2cnc(Nc3ccc(C(=O)NC4CCC(N5CCN(CC6CC6)CC5)CC4)cc3OC)nc2N1C(C)C (some centres not stated),inactive,inactive,inactive,,inactive,inactive
O=C(Nc1cc(C(F)(F)F)cc(C(F)(F)F)c1)c1cc(Cl)ccc1O,inactive,inactive,inactive,,inactive,
CCc1c2c(nc3ccc(O)cc13)-c1cc3c(c(=O)n1C2)COC(=O)[C@]3(O)CC,inactive,inactive,inactive,inactive,inactive,
CN(C)Cc1c(C(=O)NCCOc2ccc(C(=O)NO)cc2)oc2ccccc12,inactive,inactive,inactive,inactive,inactive,
CC(C)(O)CCc1ccc(OCc2cc(-c3cccc(OC(F)F)c3)c3ncccc3c2)cc1,inactive,inactive,13.5 µM (active),,inactive,inactive
COc1cc(Nc2ncc(F)c(Nc3ccc4c(n3)N(COP(=O)(O)O)C(=O)C(C)(C)O4)n2)cc(OC)c1OC,inactive,inactive,inactive,inactive,inactive,
